# Source: PubChem BioAssay (EPA / NIEHS)
# More than one record can exist for a structure, and the calls need not agree. Active and inactive are the calls of the source. Rule for the calls: active = hit-call score of the fitted dose curve at least 0.9, where 1 is the maximum; inactive = score below 0.9.
# Key:
# Conditions in all cases: primary human HUVEC with PBMC; actives raise or lower the signal
# [1] = read-out: Monocyte Chemoattractant Protein-1 (MCP1), CCL2 (gene 6347); experiment: BSK_LPS_MCP1: BioMAP Diversity Plus: LPS Assay for Monocyte Chemoattractant Protein-1 (MCP1) Biomarker Activity (AID 2283081);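 for AC50: secreted MCP-1 protein quantified by ELISA in culture supernatant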
# Method in brief: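 LPS-stimulated HUVEC/PBMC co-culture; chemical, 24 h; MCP-1 by ELISA; bidirectional fit vs DMSO; cytotoxicity via SRB (0.1% stain, 10% TCA fix, 560 nm) in parallel wells.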
# [2] = BSK_LPS_PGE2: BioMAP Diversity Plus: LPS Assay for Prostaglandin E2 (PGE2) Biomarker Activity (AID 2283082);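 for AC50: secreted prostaglandin E2 measured by ELISA in LPS-stimulated co-culture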
# Method in brief: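 HUVEC plus PBMC co-culture stimulated with LPS; secreted PGE2 quantified by ELISA 24 h after chemical dosing. Activity fitted bidirectionally against DMSO as negative control and baseline; parallel SRB total-protein staining served as cytotoxicity check.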
# [3] = read-out: Macrophage colony-stimulating factor (MCSF), CSF1 (gene 1435); experiment: BSK_LPS_MCSF: BioMAP Diversity Plus: LPS Assay for Macrophage colony-stimulating factor (MCSF) Biomarker Activity (AID 2283083)
# Method in brief: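 Compound is added to a human vascular primary co-culture of umbilical vein endothelium and blood mononuclear cells. After 24 h, M-CSF is quantified by ELISA. Signal changes are fitted in both directions against DMSO.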
# [4] = read-out: Tissue Factor, F3 (gene 2152); experiment: BSK_LPS_TissueFactor: BioMAP Diversity Plus: LPS Assay for Tissue Factor Biomarker Activity (AID 2283084)
# Method in brief: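 In this co-culture system of umbilical vein endothelium with PBMC, stimulated with LPS, cell-surface CD142 is detected by ELISA at 24 h. Endpoint values derive from bidirectional fitting, DMSO serving as baseline.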
# [5] = read-out: Tumor necrosis factor (Homo sapiens) (UniProt P01375); experiment: BSK_LPS_TNFa: BioMAP Diversity Plus: LPS Assay for Tumour Necrosis Factor alpha (TNFa) Biomarker Activity (AID 2283085)
# Method in brief: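 Human umbilical vein endothelial cells co-cultured with PBMC were exposed to test chemical and TNFa measured by ELISA 24 h after dosing. Bidirectional curve fitting was done relative to DMSO as negative control and baseline.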
# [6] = read-out: Vascular cell adhesion molecule 1 (VCAM1), VCAM1 (gene 7412); experiment: BSK_LPS_VCAM1: BioMAP Diversity Plus: LPS Assay for Vascular cell adhesion molecule 1 (VCAM1) Biomarker Activity (AID 2283086)
# Method in brief: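 Human umbilical vein endothelial cells co-cultured with peripheral blood mononuclear cells under LPS stimulation were exposed to test chemical for 24 h. VCAM-1 levels were then measured by ELISA, with bidirectional curve fitting relative to DMSO as negative control and baseline.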
# [7] = read-out: CD38, CD38 (gene 952); experiment: BSK_SAg_CD38: BioMAP Diversity Plus: SAg Assay for CD38 Biomarker Activity (AID 2283087)
# Method in brief: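 Fluorescence ELISA of cell-surface CD38 served as the read-out, with either increase or decrease fitted against DMSO controls. Cells were a human umbilical vein endothelium plus PBMC co-culture under SEB/TSST-1 stimulation, measured 24 h after dosing.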
# [8] = read-out: CD40, CD40 (gene 958); experiment: BSK_SAg_CD40: BioMAP Diversity Plus: SAg Assay for CD40 Biomarker Activity (AID 2283088)
# Method in brief: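 Fluorescence ELISA read-out of CD40 from umbilical vein endothelium plus peripheral blood mononuclear cells, sampled 24 h after dosing. Values come from bidirectional curve fitting with DMSO as baseline.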
# [9] = read-out: CD69, CD69 (gene 969); experiment: BSK_SAg_CD69: BioMAP Diversity Plus: SAg Assay for CD69 Biomarker Activity (AID 2283089);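 for AC50: cell surface CD69 protein quantified by ELISA with fluorescence detection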
# Method in brief: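 Primary human vascular co-culture (umbilical vein endothelium with peripheral blood mononuclear cells) exposed to test chemical for 24 h. CD69 levels quantified by fluorescence ELISA; DMSO served as negative control for bidirectional fitting.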
# [10] = read-out: Monocyte Chemoattractant Protein-1 (MCP1), CCL2 (gene 6347); experiment: BSK_SAg_MCP1: BioMAP Diversity Plus: SAg Assay for Monocyte Chemoattractant Protein-1 (MCP1) Biomarker Activity (AID 2283090)
# Method in brief: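 MCP-1 levels in the endothelial–PBMC SAg co-culture were quantified by ELISA at 24 h post-dosing; both increases and decreases versus DMSO scored. Cytotoxicity monitored by SRB total protein in parallel cultures.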
# Chain of Tumor necrosis factor (Homo sapiens) (P01375 whole entry, looked up): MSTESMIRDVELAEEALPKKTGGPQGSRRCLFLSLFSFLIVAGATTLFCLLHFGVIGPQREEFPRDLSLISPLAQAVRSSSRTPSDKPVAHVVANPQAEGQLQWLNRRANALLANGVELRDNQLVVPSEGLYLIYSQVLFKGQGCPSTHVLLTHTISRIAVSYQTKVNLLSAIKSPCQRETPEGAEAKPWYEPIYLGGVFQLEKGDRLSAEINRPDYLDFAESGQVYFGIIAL
SMILES,outcome [1],outcome [2],outcome [3],outcome [4],outcome [5],AC50 [6],outcome [6],outcome [7],outcome [8],outcome [9],outcome [10],AC50 [2],AC50 [5],AC50 [9],AC50 [10],AC50 [7],AC50 [8],AC50 [1],AC50 [3]
COCC(C)N(C(=O)CCl)c1c(C)csc1C (centres undefined),inactive,inactive,inactive,inactive,inactive,3.97 µM (active),inactive,inactive,inactive,inactive,inactive,,,,,,,,
CC1(C)C(C=C(Cl)Cl)C1C(=O)OC(C#N)c1cccc(Oc2ccccc2)c1 (centres undefined),inactive,,,inactive,,,inactive,inactive,inactive,inactive,inactive,4.89 µM (active),0.838 µM (active),,,,,,
CC(C)=CC1C(C(=O)OCc2coc(Cc3ccccc3)c2)C1(C)C (centres undefined),inactive,inactive,inactive,inactive,inactive,,inactive,inactive,inactive,,,,,11.4 µM (active),20 µM (active),,,,
CC(C)Nc1nc(Cl)nc(NC(C)C)n1,inactive,inactive,inactive,inactive,,,inactive,inactive,inactive,inactive,inactive,,7.35 µM (active),,,,,,
CNC(=O)N(C)c1nnc(C(C)(C)C)s1,inactive,inactive,inactive,inactive,inactive,,inactive,inactive,inactive,inactive,inactive,,,,,,,,
COc1cc(Cl)c(OC)cc1Cl,inactive,inactive,inactive,inactive,inactive,,inactive,inactive,inactive,inactive,inactive,,,,,,,,
CN/C(=N\[N+](=O)[O-])NCc1cnc(Cl)s1,inactive,inactive,inactive,inactive,inactive,,inactive,inactive,inactive,inactive,inactive,,,,,,,,
CC(C)Oc1cccc(NC(=O)c2ccccc2C(F)(F)F)c1,inactive,inactive,inactive,inactive,inactive,,inactive,inactive,inactive,inactive,inactive,,,,,,,,
CN=C=S,inactive,inactive,inactive,inactive,inactive,,inactive,,,inactive,,,,,20 µM (active),10 µM (active),13.5 µM (active),,
CCOP(=S)(OCC)Oc1nc(Cl)n(C(C)C)n1,inactive,,inactive,inactive,inactive,,inactive,inactive,inactive,inactive,inactive,14.1 µM (active),,,,,,,
N#Cc1c[nH]cc1-c1cccc2c1OC(F)(F)O2,,inactive,,inactive,,20 µM (active),,,,,,,29.8 µM (active),24.5 µM (active),20.4 µM (active),29.1 µM (active),20 µM (active),17.9 µM (active),26.3 µM (active)
CCCC(=NOCC)C1=C(O)CC(CC(C)SCC)CC1=O (centres undefined),inactive,inactive,,inactive,inactive,,inactive,inactive,inactive,inactive,inactive,,,,,,,,
CCSC(=O)N1CCCCCC1,inactive,inactive,inactive,inactive,inactive,,inactive,inactive,inactive,inactive,inactive,,,,,,,,
COC(=O)c1c(C(F)F)nc(C(F)(F)F)c(C2=NCCS2)c1CC(C)C,inactive,,,inactive,,,inactive,,,inactive,inactive,12.2 µM (active),8.66 µM (active),,,25.7 µM (active),24 µM (active),,14.3 µM (active)
CS(=O)(=O)c1cc(C(F)(F)F)ccc1C(=O)c1cnoc1C1CC1,inactive,inactive,inactive,inactive,inactive,,inactive,,inactive,inactive,inactive,,,,,5.57 µM (active),,,
CO/N=C(/C1=NOCCO1)c1ccccc1Oc1ncnc(Oc2ccccc2Cl)c1F,,inactive,,inactive,inactive,,inactive,,,,,,,9.36 µM (active),27.2 µM (active),22.3 µM (active),14.9 µM (active),22.1 µM (active),19.2 µM (active)
COc1ccc(-c2ccccc2)cc1NNC(=O)OC(C)C,inactive,,inactive,inactive,,,inactive,inactive,inactive,inactive,inactive,1.84 µM (active),4.44 µM (active),,,,,,
